In PubChem BioAssay (NCATS):
Inconclusive results are not listed. Calls of active or inactive are those of the source. The call rests on the fitted dose curve; in most records, active means well fitted cell-killing curve with a large enough effect; inconclusive means small, poorly fitted or top-dose-only effect, or effect the other way; inactive means flat fitted curve, though single readings scatter.

How the values were obtained:
Experiment in all cases: Primary qHTS to identify gynecologic anti-cancer compounds using libraries of approved drugs and bioactive compounds (AID 1345084); further: nearly all actives have a fitted effect of over 55% in size
Details in all cases: Gynecologic cancer cell panel viability, ATPlite luminescence, 48 h; series mostly up to 57.5 µM
OV90 = system: OV90
In short: (§1)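 Luminescence from the ATPlite ATP-monitoring reagent indicates viable cell number; lower signal means cytotoxicity. Cells received compound 16 h after seeding and were exposed for 48 h across five concentrations.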

PA-1 = system: PA-1
In short: as §1

SKOV3 = system: SKOV3
In short: as §1

Tov-21-G = system: Tov-21-G
In short: as §1

Tov112D = system: Tov112D
In short: as §1

Measured: Potency

CC(C)=C1CC2C(CCC2(C)O)C(C)(O)CC1=O (stereo not given)
inactive: all assays above

C=C1C(OC(C)=O)C(=O)C2C(C)(C)C(O)CCC2(C)C1CC(OC(C)=O)/C(C)=C/COC(C)=O (stereo not given)
inactive: all assays above

CC1CC=C2C1CC1(O)C(=O)CC2(C)C1(C)CO (stereo not given)
inactive: all assays above

COc1cc(C(=O)OCC2=CCC3C(C(=O)O)=COC(O[C@@H]4O[C@H](CO)[C@@H](O)[C@H](O)[C@H]4O)C23)ccc1O (stereo not given in full)
inactive: all assays above

N[C@@H](CC(=O)Nc1ccc(Oc2cc(F)c(F)cc2Br)cc1)C(=O)O
inactive: all assays above

CC[C@@H](C)[C@H](N)C(=O)N1Cc2ccccc2C1
inactive: all assays above

CC1=CC(=O)C(=C(C)C)CC2C(C)(O)CCC12O (stereo not given)
inactive: all assays above

Cn1cc(Nc2cnccc2C(=O)O)c2cccnc21
inactive: all assays above

CC1C2=CC(=O)OC2(O)CC2C1C(O)CC1C(C)(CO)CCCC21C (stereo not given)
inactive: all assays above

Cc1ccc(C)c(S(=O)(=O)n2cnc3ccccc32)c1
inactive: all assays above

C=C[C@]1(C)C[C@@H](OC(=O)CSC2C[C@H]3CC[C@@H](C2)N3C)[C@]2(C)[C@H](C)CC[C@]3(CCC(=O)[C@H]32)[C@@H](C)[C@@H]1O (stereo not given in full)
inactive: all assays above

CC(C)(O)[C@@H]1CC[C@]2(CO)[C@@H](O)CC[C@](C)(O)[C@H]2[C@@H]1O[C@@H]1O[C@H](CO)[C@@H](O)[C@H](O)[C@H]1O
inactive: all assays above

COC(=O)C1=CO[C@@H](O[C@@H]2O[C@H](CO)[C@@H](O)[C@H](O)[C@H]2O)C2C1CC(O)C2C (stereo not given in full)
inactive: all assays above

CC1=C2CC(=O)C(C)CC/C=C(\C)CC2OC1=O (stereo not given)
inactive: all assays above

Cc1c(O)cc2c(c1O)COC1(O)CCCOC21 (stereo not given)
inactive: all assays above

Nc1ncnc2c1C(=O)N(c1ccc(C3CCC(CC(=O)O)CC3)cc1)CCO2 (stereo not given)
inactive: all assays above

C/C=C1\[C@H](O[C@@H]2O[C@H](CO)[C@@H](O)[C@H](O)[C@H]2O)OC=C(C(=O)OCCc2ccc(O)cc2)[C@H]1CC(=O)OCCc1ccc(O)cc1
inactive: all assays above

CC(C)Oc1ccc(-c2nc(-c3cccc4c3CCC4NCCC(=O)O)no2)cc1C#N (stereo not given)
inactive: all assays above

C[C@H]1[C@H](C)CC[C@]2(C(=O)O)CC[C@]3(C)C(=CCC4[C@@]5(C)C[C@@H](O)[C@H](O)C(C)(C)C5CC[C@]43C)[C@H]12 (stereo not given in full)
inactive: all assays above

OC[C@H]1O[C@@H](OCCc2ccccc2)[C@H](O[C@@H]2OC[C@@H](O)[C@H](O)[C@H]2O)[C@@H](O)[C@@H]1O
inactive: all assays above

COc1cc(O)cc(C)c1C(=O)OC1C(CO)OC(n2ccc(=O)[nH]c2=O)C1OC(C)=O (stereo not given)
inactive: all assays above
